Reference: PubChem BioAssay AID435019 (Southern Research Specialized Biocontainment Screening …, 2010)
Screen size: about 2,300 compounds; about 1,200 (52%) were called active. No rule for the calls is given here. So high a share suggests a set chosen from earlier hits. Some of the results follow. Entries with a potency or affinity are not part of this list.

Assay: mammalian cell cytotoxicity, dose response, cytotoxicity control for M. tuberculosis inhibitor project (AID 435019);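 also: lower values mean fewer viable cells so more cytotoxicity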
Details: cytotoxicity counter-screen; series mostly up to 40 µM

Row | Compound | outcome
1 | O=C1C2C(c3ccccc3)(C(=O)N1c1ccc(Cl)cc1)C2(c1ccccc1)c1ccccc1 (configuration not stated) | inactive
2 | COc1ccc(NC2(c3ccc(Cl)cc3)C(=O)c3ccccc3C2=O)cc1 | inactive
3 | CC1(c2ccc(OC(F)F)cc2)NC(=O)N(CC(=O)c2ccc3c(c2)OCO3)C1=O (configuration not stated) | inactive
4 | COC(=O)CCn1c(C)cc(C(=O)COc2ccccc2C(N)=O)c1C | inactive
5 | c1ccc(-c2ccccc2OCCCCn2ccnc2)cc1 | inactive
6 | CCCc1cc2c(cc1NC(=O)c1ccccc1Cl)OCO2 | inactive
7 | CCCn1nnnc1NC(=O)c1ccc(C)cc1Cl | inactive
8 | Nc1nc(-c2cccc(F)c2)cs1 | inactive
9 | NC1=NC[C@H](Cc2ccc(O)cc2)N1CCc1cccc2ccccc12 | inactive
10 | N#CC1=C(N)NC(SCC(=O)c2ccccc2)=C(C#N)C12CCCC2 | inactive
11 | CCOC(=O)CSC1=C(C#N)C(c2ccc(C)cc2)C2=C(CCCC2=O)N1 (configuration not stated) | inactive
12 | CCOC(=O)CSc1nnc(NC(=O)c2ccc3c(c2)OCO3)s1 | inactive
13 | C=C(C)C1CCC(C)=C1COC(=O)Nc1ccccc1 (configuration not stated) | inactive
14 | CC(C)C(=O)Nc1cccc(-c2nc3ccccc3c(=O)o2)c1 | inactive
15 | Cc1ccc(C(=O)OCc2nnc(-c3ccccc3)o2)s1 | inactive
16 | CCOC(=O)c1ccc(N2CC(O)=C(c3nc4ccccc4c(=O)[nH]3)C2=N)cc1 | inactive
17 | O=C(CSc1nn(-c2ccc(F)cc2)c(=S)s1)NCC1CCCO1 (configuration not stated) | inactive
18 | Cc1nn(-c2ccccc2)c(Cl)c1/C=N/NC(=O)c1ccc(CNc2ccccc2)o1 | inactive
19 | Cc1ccc(C(=O)CCC(=O)OCC(=O)Nc2c(C)nn(-c3ccccc3)c2C)cc1 | inactive

Row | Compound | outcome
20 | CCOC(=O)C(/C=C(\C#N)C(=O)OCC)=C(/N)N1CCN(c2ccc(Cl)cc2)CC1 | inactive
21 | CCN1CCN(c2oc(COc3ccc(-c4ccccc4)cc3)nc2C#N)CC1 | inactive
22 | Clc1ccc(-c2cc3ccccc3nc2N2CCCC2)cc1 | inactive
23 | O=C1C2C(C(=O)N1/N=C/c1ccc([N+](=O)[O-])o1)C1C=CC2C12CC2 (configuration not stated) | inactive
24 | COC(=O)CSc1nnc(-c2sc3cc(OC)ccc3c2Cl)n1C | inactive
25 | CNC(=O)COC(=O)c1ccc(-c2nc3ccccc3s2)s1 | inactive
26 | COc1ccc(COC(=O)CCNC(=O)c2ccc(Cl)cc2)cc1 | inactive
27 | CNC(=O)c1csc(-c2ccc(Cl)cc2)n1 | inactive
28 | C/C(=N\Nc1ccc(Cl)c(Cl)c1)c1ccc(-n2ccnc2)cc1 | inactive
29 | CNc1ncnc2c1ncn2[C@@H]1O[C@H](CO)[C@@H](O)[C@H]1O | inactive
30 | O=C(CCSc1ccccn1)c1ccccc1 | inactive
31 | O=C(OCC#CCSc1nnc(-c2cccc3ccccc23)o1)c1cccs1 | inactive
32 | O=C(CCC(=O)NC1CCCCCCC1)Nc1nnc(C(F)(F)F)s1 | inactive
33 | CCOc1ccc(NC(=S)NC23CN4CN(CN(C4)C2)C3)cc1 | inactive
34 | COc1ccc(S(=O)(=O)N(C)CC(=O)NCCCn2ccnc2)cc1Cl | inactive
35 | CCCOc1ccc(N2CC(C(=O)Nc3ccccn3)CC2=O)cc1 (configuration not stated) | inactive
36 | Nc1ccc(S(=O)(=O)Nc2cnc3ccccc3n2)cc1 | inactive
37 | CCOc1ccc(N2C(=O)CS/C2=C(\C(Cl)=C(Cl)Cl)[N+](=O)[O-])cc1 | inactive
38 | COc1ccc(C(=O)Cn2nc(CNc3ccc(Br)cc3)[n+]3c2CCCCC3)cc1 | inactive

Row | Compound | outcome
39 | CCc1nnc(NS(=O)(=O)c2ccc(N/C=C\C(=O)c3cccc(OC)c3)cc2)s1 | inactive
40 | COc1ccc(C2CC2/C(C)=N/OC(=O)c2ccc(F)cc2)cc1 (configuration not stated) | inactive
41 | CCCCCC(=O)Nc1cccc2ccccc12 | inactive
42 | COc1cc(N=Nc2ccc3ccccc3c2)ccc1O | inactive
43 | CCOc1cccc2cc(C(=O)Nc3nccs3)c(=O)oc12 | inactive
44 | O=C(O)Cc1cnc[nH]1 | inactive
45 | O=C(CCl)c1ccc2c(c1)CCN2C(=O)C1CCCCC1 | inactive
46 | COc1ccccc1/C=C/C1=NC(=C\C=C/c2ccccc2)/C(=O)O1 | inactive
47 | C(=C\c1ccccc1)/C=N/Nc1nc2ccccc2s1 | inactive
48 | COc1ccc(C2CC(=O)C3=C(C2)NC(C)=C(C#N)C3c2ccc(N(C)C)cc2)cc1 (configuration not stated) | inactive
49 | CCOc1ccc(N=CC2=C(O)CC(c3ccco3)CC2=O)cc1 (configuration not stated) | inactive
50 | CCCCCCc1cc2cc(C(=O)NCc3ccccc3)c(=N)oc2cc1O | inactive
51 | Nc1c(C(=O)Nc2ccc(Br)cc2)sc2nc(-c3ccco3)ccc12 | inactive
52 | Cc1ccc(NC2Sc3ccccc3NC2=O)cc1Cl (configuration not stated) | inactive
53 | O=C(C[n+]1ccccc1)NNc1ccccc1 | inactive
54 | CN(C)C(=O)c1ccc(NC(=O)COC(=O)c2cc3c(s2)CCCCC3)cc1 | inactive
55 | Cc1ccc(NC(=O)COC(=O)c2ccc(=O)n(Cc3ccccc3)n2)cc1F | inactive
56 | COC(=O)c1ccc(Cn2cc(C(F)(F)F)cc([N+](=O)[O-])c2=O)cc1 | inactive
57 | COc1ccc(C(=O)COC(=O)[C@H](C)Nc2ccc(C(F)(F)F)cc2[N+](=O)[O-])cc1 | inactive
